# Assay outcomes as filed in PubChem BioAssay.
# APP 5UTR inh: inhibitors of APP translation via 5'UTR reporter, primary screen, APP 5'UTR luciferase, SH-SY5Y cells; 0.82% of 190,000 active; SH-SY5Y APP 5'UTR-luciferase reporter, luminescence; inhibition, % at 2 µM;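 active = inhibition above a set limit, derived from the sample mean plus 3 SD, cut at about 45% in these data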
# STAT1 act: STAT1 signaling activators, primary screen, cell-based, HTS, luciferase reporter; NIH 3T3 STAT1-luciferase reporter, IFN-gamma, luminescence; 100% = IFN-gamma alone, no compound; activation (% of control), % at 5.5 µM; 2.6% of 200,000 active; AID 932, 2007;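 active = activation above the screen-wide mean activation plus 3 SD, cut at about 130% in these data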;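 note: raw ratio to IFN-gamma control signal so 100% means no change and 0% no light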
# APP 5'UTR act: activators of APP 5'UTR luciferase reporter, primary screen, SH-SY5Y cells | AID 1276, 2008 | 1% of 190,000 active | SH-SY5Y APP 5'UTR luciferase reporter, luminescence; zero percent = DMSO vehicle wells | activation, % at 2 µM;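 active = activation above a set limit, based on mean plus 3 SD of controls, cut at about 140% in these data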
# Hsp70 act: Hsp70 transcriptional activators, primary screen, cell-based, HeLa, Hsp70 promoter luciferase, luminescence, 10 µM | HeLa Hsp70 promoter luciferase reporter; scaled: vehicle 0, proteasome-inhibitor control 100% | activation, % at 10 µM | 0.04% of 200,000 active;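 active = activation above the mean across all tested compounds plus 3 SD, cutoff set per campaign, cut at about 5.5% in these data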;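 note: 100% = MG132 at 30 µM as the positive control and 0% = DMSO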
# NF-kB neuron act: activators of NF-kB expression in neurons, primary screen, cell-based, HTS; human neuronal cells, NF-kB reporter expression; active compounds read high; 1.6% of 190,000 active; fold change at 12.5 µM; in the data active = fold change above about 3.3
# Wee1 stabilizer: Wee1 degradation inhibitors, primary screen, cell-based, HeLa, Wee1K328M-luciferase, luminescence | 1.2% of 220,000 active | AID 1321, 2008 | Wee1-like protein kinase (Homo sapiens), P30291 | reporter increase, % at 5 µM | HeLa Luc-Wee1K328M stability; 100% = proteasome inhibitor MG132 effect;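 active = activation above the mean of all tested compounds plus 3 SD, set per screening run, cut at about 8.8% in these data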;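 note: cells exposed to compound for 20 h before luminescence read; 0% = DMSO alone and 100% = MG132 at 30 µM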
# Target sequence (P30291 whole entry K328M): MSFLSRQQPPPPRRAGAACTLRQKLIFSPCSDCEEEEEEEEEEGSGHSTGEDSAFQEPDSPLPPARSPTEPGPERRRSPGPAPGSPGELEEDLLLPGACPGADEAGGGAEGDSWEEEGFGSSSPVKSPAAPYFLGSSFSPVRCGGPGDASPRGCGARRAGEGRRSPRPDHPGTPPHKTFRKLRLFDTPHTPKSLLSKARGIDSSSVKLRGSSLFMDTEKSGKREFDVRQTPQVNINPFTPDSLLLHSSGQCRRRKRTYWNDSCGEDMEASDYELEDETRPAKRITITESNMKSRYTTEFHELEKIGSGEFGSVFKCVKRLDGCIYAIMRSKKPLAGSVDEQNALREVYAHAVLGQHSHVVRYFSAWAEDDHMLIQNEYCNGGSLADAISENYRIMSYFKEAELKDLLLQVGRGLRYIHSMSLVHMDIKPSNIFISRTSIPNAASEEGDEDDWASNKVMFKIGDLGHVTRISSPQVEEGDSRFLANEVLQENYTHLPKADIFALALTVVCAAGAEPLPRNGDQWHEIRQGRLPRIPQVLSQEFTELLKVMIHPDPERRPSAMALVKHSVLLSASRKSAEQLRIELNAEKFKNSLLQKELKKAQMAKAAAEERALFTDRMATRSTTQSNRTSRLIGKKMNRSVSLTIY
# The depositor's hits bear a star; x = no result shown. Only some compounds are listed: those with a hit (about 4.8% of all), similar ones and a draw of the others.
SMILES,APP 5UTR inh,STAT1 act,APP 5'UTR act,Hsp70 act,NF-kB neuron act,Wee1 stabilizer
Cc1ccccc1C(=O)Nc1nnc(-c2ccco2)s1,-141,59,141*,0,3.7*,-2
O=C(O)CCn1c(=O)sc2ccccc21,-1,96,1,0,1.4,-2
CCOC(=O)C1(CC2CCCCO2)CCN(Cc2c(C)cc(C)cc2-n2cccn2)CC1 (centres undefined),0,98,0,0,1.2,-2
O=C(NCCc1ccccc1)c1cccs1,-77,142*,77,0,3.2,0
Cc1ccc(NC2=C/C(=N/S(=O)(=O)c3cccs3)c3ccccc3C2=O)cc1C,-40,98,40,0,0.9,4
Cn1cccc1/C=C1\SC(=S)N(NC(=O)c2ccccc2)C1=O,2,95,-1,0,1.2,9.0*
CCc1nc(-c2ccc(-c3ccc(OC)cc3)nc2OC)no1,-4,117,4,0,1.8,0
CCOC(=O)COc1ccc2c(C)cc(=O)oc2c1C(=O)c1ccccc1,4,98,-3,0,1,-2
O=C(O)c1cccc2[nH]c(C(F)(F)F)nc12,0,104,0,0,1.2,-1
O=C(c1sc2ccccc2c1Cl)N(Cc1ccccc1Cl)C1CCS(=O)(=O)C1 (centres undefined),-4,98,4,0,0.89,9.4*
Cc1cc(NC(=O)C(C)C)ncc1NC(=O)c1cccc(F)c1,-3,106,3,0,1.1,2
COc1ccc2c(c1)CCc1c(C(=O)NCc3ccco3)noc1-2,-60,129*,60,0,2.8,1
CC(C)(C)OC(=O)NCC12C=CC(O1)C1C(=O)N(Cc3ccccc3)C(=O)C12 (centres undefined),21,93,-21,0,0.32,1
CC(C)(C)NC(=O)C(c1ccco1)N(C(=O)Cn1nnc(-c2ccc(F)cc2)n1)c1ccccc1 (centres undefined),9,100,-9,0,x,-2
COc1ccc(CNC(=O)CSc2nc(-c3ccccc3)cc(-c3cccs3)c2C#N)cc1,-9,100,9,0,1.1,2
CCCCCSc1nc(O)cc(=O)[nH]1,-22,93,23,0,1.5,-2
O=C(/C(=C/c1ccc(Cl)cc1)c1nc2ccccc2[nH]1)c1ccccc1,-84,104,84,5,8*,-1
CCN(Cc1ccccc1)c1ccc(N=Nc2nn(C)c(C)c2[N+](=O)[O-])cc1,-27,133*,27,0,1.4,-3
O=C(NCC(c1ccco1)N1CCOCC1)c1ccc([N+](=O)[O-])cc1 (centres undefined),-5,92,5,0,1,-1
O=C(O)c1ccc(CNC(=O)c2ccccc2NC(=O)c2cccc([N+](=O)[O-])c2)cc1,-4,96,4,0,1,0
CCOC(=O)c1[nH]c(C)c(C(=O)NC2CCCCCC2)c1C,5,108,-5,0,1.1,-4
CC(C)OCCCNc1ncnc2c1cnn2-c1ccccc1,-194,128,194*,0,6*,-1
COc1cc(/C=C2/C(=O)N(c3ccc([N+](=O)[O-])cc3)N=C2N2CCOCC2)ccc1O,x,x,x,x,x,8.9*
CCn1nc(C)c(NC(=O)CCCSc2nc(-c3ccco3)cc(C(F)(F)F)n2)c1C,-8,94,8,0,0.88,1
NS(=O)(=O)c1ccc(CCNC(=O)NC2(C(F)(F)F)Oc3ccccc3O2)cc1,25,117,-25,0,3.9*,-2
SMILES,APP 5UTR inh,STAT1 act,APP 5'UTR act,Hsp70 act,NF-kB neuron act,Wee1 stabilizer
Cc1cc(C(=O)NCCc2ccccc2)ccc1[N+](=O)[O-],-85,134*,85,0,2.2,1
CC(=O)c1ccc(NC(=O)C(C)OC(=O)c2ccc3c(c2)nc(C)n3-c2ccccc2)cc1 (centres undefined),20,98,-20,0,1.4,8.8*
Cn1c(O)c(N=NC(=O)c2ccco2)c2ccccc21,-176,121,176*,0,2.5,1
CCOC(=O)c1ccc2nc(C)c3c(c2c1)OC(C)C3 (centres undefined),-2,99,1,0,0.9,1
CCc1ccc(-c2csc(-c3c[nH]c4ccccc34)n2)cc1,-40,132*,40,0,2.7,3
CC1(C)CN=C(N(Cc2ccccc2)C(=O)Nc2ccccc2)S1,-33,116,33,0,1.2,0
Cc1ccc(/C=C/C(=O)Nc2nccs2)o1,-79,148*,79,0,3.2,6
CCC(CC)C(=O)c1c[nH]c(C(=O)NN)c1,88*,98,-88,0,0.98,3
CC(=O)C1C(c2ccc3ncccc3c2)NC(=O)NC1(O)C(F)(F)F (centres undefined),-6,93,6,0,1,-1
N#CC1=C(N)Oc2cc(N)ccc2C1c1ccc(F)cc1 (centres undefined),-8,100,8,0,0.97,1
COc1cccc(/C=C2\Oc3cc(OC(=O)N4CCOCC4)ccc3C2=O)c1,x,x,x,x,x,1
Cc1cc(=O)oc2cc(OCC(=O)Nc3cccc(S(=O)(=O)N(C)C)c3)ccc12,22,100,-22,0,1,9.6*
Cc1ccc2nc(Cl)c3nnnn3c2c1,26,78,-26,0,0.29,-4
CNc1nc(CC(C)=O)ns1,1,91,-1,0,1.4,3
CC1=NN(C(N)=S)C(=O)C1N=Nc1ccccc1 (centres undefined),-12,130*,12,0,1.7,3
O=C(O)c1cccc(NC(=S)NC(=O)c2ccc(-c3ccccc3)cc2)c1,-44,96,44,0,3.3*,4
Nc1c(-c2cccs2)cnn1-c1nc(-c2ccc(Cl)cc2Cl)cs1,-5,100,5,0,1.1,3
CCN(CC)S(=O)(=O)c1cc(C(=O)OCC(=O)Nc2cccc(S(=O)(=O)N(C)C)c2)ccc1F,7,95,-7,0,0.94,-1
CCOC(=O)c1sc(N)c(C(=O)Nc2ccccc2)c1C,-64,120,64,0,1.7,0
Cc1[nH]n(-c2ccccc2)c(=O)c1/C=N/Nc1nncc(-c2ccccc2)n1,82*,110,-82,0,0.95,2
C/C(=N\OC(=O)c1ccc(F)cc1)c1ccc(F)c(F)c1,x,x,x,x,x,0
O=C(Nc1nccs1)c1ccc(-c2cccc([N+](=O)[O-])c2)o1,-59,143*,59,0,1.4,-1
CCN1C(=O)CC(Sc2ccccc2C(=O)O)C1=O (centres undefined),18,102,-18,0,1.1,-2
Cc1cc(C(=O)OCC(=O)c2cccc([N+](=O)[O-])c2)c2ccccc2n1,-10,97,10,0,1.1,9.5*
